We go through 85 compounds from PubChem BioAssay AID485317 (Broad Institute, 2010).

Structures are written as SMILES. The whole screen tested about 290,000 compounds, of which about 11,000 (3.8%) were called active. For the sample, actives were picked, then their nearest neighbours and some compounds at random. Unmarked numbers belong to inactive results.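 How the source made its calls: active means mean replicate inhibition above about 79%, with every replicate also reaching it (limit read from the data); inconclusive means only one of the two criteria met; inactive means mean below limit and not every replicate reaching it.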

In the assay the target is FAD-linked sulfhydryl oxidase ALR (Homo sapiens) (UniProt P55789). The assay is described as follows: ALR-catalysed DTT oxidation blockers – biochemical, H2O2 detection, HRP-luminol luminescence, single point, primary screen (AID 485317). The note with it: purified ALR, active compounds read high, concentration not given here.
Sequence of FAD-linked sulfhydryl oxidase ALR (Homo sapiens) (P55789 whole entry, looked up): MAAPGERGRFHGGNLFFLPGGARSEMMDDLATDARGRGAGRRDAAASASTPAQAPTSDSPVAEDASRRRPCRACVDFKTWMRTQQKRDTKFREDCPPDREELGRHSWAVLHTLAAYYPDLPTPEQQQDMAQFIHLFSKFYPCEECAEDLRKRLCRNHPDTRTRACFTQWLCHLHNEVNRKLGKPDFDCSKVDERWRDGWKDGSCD
Consider `COc1ccc(NC(=O)CSCc2ccc([N+](=O)[O-])cc2)cc1OC`, for which the inhibition is -0.226%. With `Fc1ccc(-c2ccc(-c3nn4c(-c5ccco5)nnc4s3)o2)cc1`, the inhibition was 98.5% (active).

For `N#Cc1ccc(OCC(=O)NC(=O)NC2CCS(=O)(=O)C2)cc1` (stereo not given), the inhibition is -0.0725%. For the compound `COc1ccc(C2CC(c3cccs3)=NN2c2ccc(F)cc2)cc1OC` (stereo not given), the inhibition was -1.9%. As to `CC(C)NC(=O)Nc1cccc2c1O[C@H](CN(C)S(=O)(=O)c1cccs1)[C@@H](C)CN([C@H](C)CO)C2=O`, the inhibition was 0.238%. Next, `NC(=O)NC(CC(=O)NNC(=O)c1ccccn1)c1ccc(Cl)cc1` (stereo not given): -14%. Next, `NS(=O)(=O)c1ccc(NC(=S)NNC(=O)c2cccs2)cc1`: 96.9% (active); `CC(=O)Nc1cccc(C(=O)OCC(=O)c2ccc3c(c2)OCO3)c1`: -2.29%; `CC1CCCCN1C(=S)NCc1ccccc1` (stereo not given): -1.5%. The result for `O=C(CSc1nc2ccccc2c(=O)[nH]1)Nc1nc(-c2ccc(Br)cc2)cs1` reads -3.23%. Turning to `Cc1cc(NC(=O)CSc2nc(=O)cc(N)n2-c2ccc(F)cc2)no1`, the inhibition was -1.5%. Next, `Cn1cc(Cl)c(C(=O)NNC(=S)Nc2cccc(Cl)c2)n1`: 89.2% (active); `O=C(COC(=O)c1ccc2ncsc2c1)Nc1ccc(Cl)cc1`: 16%; `Cc1cc(C)c(C#N)c(SCC(=O)Nc2ccccc2)n1`: -3.28%. In the case of `CC(=O)Nc1ccc(-c2nc3ccccc3o2)cc1`, the inhibition is -1.09%. The result for `c1ccc2c(CCN3CCNC[C@H]3Cc3cccc4ccccc34)cccc2c1` reads -14.6%.

Take `Cc1ccc(-c2c3c(=O)n(C)c(=O)n(C)c3cn2-n2cnnc2)cc1`: the inhibition is 97.2% (active). The result for `Cc1nnc(NC(=O)CSc2nc(C3CCCCC3)nc3ccccc23)s1` reads -39.6%; that for `CCOC(=O)NN1C(=O)c2ccccc2NC1c1cccc(O)c1` (stereo not given), -18.3%. As to `CCc1nnc(NS(=O)(=O)c2ccc(NC(=S)NC(=O)c3cccs3)cc2)s1`, the inhibition was 63.2%. The result for `Cc1csc(NC(=O)c2ccc(C)s2)n1` reads 27.4%. Next, `COc1ccc(Cn2c(=S)[nH]c3cc(C(=O)NCCCN4CCOCC4)ccc3c2=O)cc1`: 7.86%. Next, `CC(=O)NC12CC3CC(C1)CC(C(=O)N1CCN(C(=O)c4ccco4)CC1)(C3)C2`: -2.95%; `COCCNC(=S)N(Cc1cccnc1)Cc1ccc(OC)c(OC)c1`: -1.92%.

Take `N#Cc1c(-c2ccccc2)nc(SCc2ccc([N+](=O)[O-])cc2)[nH]c1=O`: the inhibition is 99.5% (active). The result for `CC1=C/C(=N\OS(=O)(=O)c2ccccc2)C=CC1=O` reads 98.9% (active); that for `COc1ccc(CNC(=O)COC(=O)C(CCSC)N2C(=O)c3ccccc3C2=O)cc1` (stereo not given), -2.44%; that for `O=c1[nH]nc(CSCc2ccccc2Cl)[nH]1`, -8.43%. The result for `O=C(NCCCN1CCCC1=O)c1ccc(S(=O)(=O)Nc2ccccc2)cc1` reads -9.87%; that for `CCN1C(=O)c2cccc3c(S(=O)(=O)Nc4ccccc4O)ccc1c23`, -28.9%.

Consider `COc1ccc(N2CCN(Cc3nnc(-c4ccccc4)o3)CC2)cc1`, for which the inhibition was 35.1%.

As for `COc1ccc(NC(=O)CSc2nnc(-c3cccs3)n2Cc2ccco2)cc1OC`, the inhibition is -13.2%.

For the compound `Oc1ccccc1C1=NN(c2ccccc2)C(c2ccccc2)C1` (stereo not given), the inhibition is 47.4%. Take `O=c1c2ccccc2ccc2ccc(P(=O)(O)O)cc12`: the inhibition is -13.1%. Next, `Cc1cc(C)c(C)c(S(=O)(=O)Nc2cccnc2)c1C`: -4.67%. Next, `O=C1c2ccccc2NC(c2ccc(-c3cccc(Cl)c3)o2)N1O` (stereo not given): 95.9% (active); `CCc1ccc(Nc2n[n+](-c3ccccc3)c(-c3cccc(Cl)c3Cl)s2)cc1`: -4.3%; `CN(C(=O)Cn1nnc(-c2ccc(F)cc2)n1)C1CCS(=O)(=O)C1` (stereo not given): -4.28%. Next, `CN(CC(=O)NCCc1ccc(S(N)(=O)=O)cc1)CC(=O)Nc1ccc(Cl)cc1`: -9.18%; `CC1CC(=O)Nc2ccccc2N1S(=O)(=O)c1cccs1` (stereo not given): -4.3%; `CC(C)n1c(-c2cccs2)nc2ccccc21`: -15.2%.

As to `Oc1ccc(N=Cc2c(O)ccc3ccccc23)cc1`, the inhibition was 99.5% (active). For the compound `CC1(C)CC[C@@]2(C(=O)O)C(C1)C1=CCC3[C@@]4(C)CC[C@H](O)C(C)(C)C4CC[C@@]3(C)[C@]1(C)C[C@H]2O` (stereo not given in full), the inhibition is -9.85%. On to `CCOc1cc(C(=O)Nc2ccc(S(=O)(=O)Nc3cnc4ccccc4n3)cc2)cc(OCC)c1OCC`, for which the inhibition was 27.5%. The result for `CCOC(=O)[C@H]1[C@H]2COc3ccccc3[C@@H]2N2C(=O)CN(Cc3ccccc3)C(=O)[C@@]12C` reads -1.27%; that for `Cc1cc(NC(=O)CSCc2nc(-c3cccc(Cl)c3)oc2C)no1`, 96.6% (active); that for `O=C(NCCC1CCCCN1S(=O)(=O)c1ccccc1)C(=O)NCC1CCCO1` (stereo not given), -4.14%. As for `COc1c(F)c(F)c(C(=O)O)c(Nc2ccccc2C)c1F`, the inhibition is 18.5%. As to `Cc1cccn2cc(-c3cccc(S(=O)(=O)N4CCCCC4)c3)nc12`, the inhibition was 90.9% (active). Next, `Cc1cccc(N=C2SC(C)CN2C(=O)CN2C(=O)NC3(CCCC3)C2=O)c1` (stereo not given): 2.77%.

Take `CC(=O)c1ccc(N2CCN(C(=O)CCc3ccccc3)CC2)cc1`: the inhibition was 16.1%. Next, `NS(=O)(=O)c1ccc(CCNC(=O)COC(=O)COc2cccc(C(F)(F)F)c2)cc1`: -3.46%. Next, `Cc1nc2ccccc2c(=O)n1-c1ccc(F)c(NC(=O)c2cccs2)c1`: -7.89%; `CC(NS(=O)(=O)c1ccccc1)c1n[nH]c(=S)n1-c1ccccc1` (stereo not given): 86.4% (active). Next, `CCn1c(-c2ccoc2C)n[nH]c1=S`: 6.36%; `CC(=O)Nc1ccc(C(=O)NNC(=O)CCCCC(=O)NNC(=O)c2ccc(NC(C)=O)cc2)cc1`: -0.231%. With `COc1ccc(C(=O)O)cc1S(=O)(=O)NCc1cccnc1`, the inhibition is -5.82%. The result for `Cc1ccc(SC(CC(=O)c2ccc(C(C)(C)C)cc2)C(=O)O)cc1` (stereo not given) reads 97.7% (active). Next, `C=CCNC(=O)CSc1nc2scc(-c3ccco3)c2c(=O)n1CC=C`: -0.872%; `O=c1oc2ccc(C#CC3(O)CCCCC3)cc2cc1-n1cc(-c2ccsc2)nn1`: -6.77%. The result for `O=C(NCc1ccccn1)Nc1ccc(Cl)cc1` reads -24.3%; that for `Cc1sc2ncnc(N3CCC(C(=O)Nc4ccc(F)cc4Cl)CC3)c2c1C`, 1.27%.

With `COc1cccc(C(O)Cc2nc3ccccc3n2C)c1OC` (stereo not given), the inhibition is 2.27%. Next, `CCCCn1c(N)c(N(CC(C)C)C(=O)CSc2ccc([N+](=O)[O-])cc2)c(=O)[nH]c1=O`: -3.66%; `O=c1cnnc(Nc2ccccc2)[nH]1`: 1.2%. In the case of `COCC(=O)Nc1c(I)c(C(=O)NCC(O)CO)c(I)c(C(=O)N(C)CC(O)CO)c1I` (stereo not given), the inhibition is -12.2%. Next, `Cc1ccc2nc(SCC(=O)NC3CCCC3)[nH]c2c1`: 18.7%; `COc1ccc(C)cc1NC(=O)CSc1cccc[n+]1[O-]`: -22.2%. Next, `CCOc1cc(/C=C/C(=O)OCC(=O)NCCN2C(=O)CSC2=O)ccc1OCC(C)C`: 2.31%; `O=C(CCCOc1ccccc1)NCc1ccco1`: 86.9% (active). The result for `NS(=O)(=O)c1ccc(CNC(=O)c2cccc(S(=O)(=O)N3CCc4ccccc43)c2)cc1` reads -5.92%; that for `COc1cc(/C=C(\C#N)C(=O)Nc2ccc3ccccc3c2)c([N+](=O)[O-])cc1OC`, -17.7%. `Cc1ccc(-c2ccnc3[nH]n(-c4ccccc4)c(=O)c23)cc1`: the inhibition is 1.8%. The result for `COc1cc(/C=N\NC(=O)CNC(=O)c2cccc([N+](=O)[O-])c2)ccc1O` reads 98.6% (active). The result for `COc1ccccc1C(CNC(=O)c1ccc(C)c(S(=O)(=O)N2CCCCC2)c1)N(C)C` (stereo not given) reads -5.4%; that for `O=C(Nc1nsc(-c2ccccc2)n1)c1ccncc1`, 1.28%.

Take `S=c1[nH]nc(COc2ccccc2)n1-c1ccccc1`: the inhibition was 31.7%.

For the compound `COc1ccc(/C=C2\SC(=O)N(CCC(=O)NCCCn3ccnc3)C2=O)cc1`, the inhibition was -4.29%. Take `CC(C)CN(C(=O)COC(=O)c1ccc2ccccc2c1)c1c(N)n(Cc2ccccc2)c(=O)[nH]c1=O`: the inhibition was 1.44%. The result for `Cc1cccc(C(=O)N2CCCC(Nc3ccc(C(C)C)cc3)C2)n1` (stereo not given) reads 97.8% (active); that for `CCOC(=O)Cc1ncccc1C(=O)Nc1ccc(OC)cc1`, 10.7%. Next, `CN(CC(=O)Nc1ccccc1Cl)C(=O)c1ccccc1SCC(=O)N1CCCC1`: -3.42%; `CCN(CC)c1ccc2c(Nc3ccccc3)c(C=O)c(=O)oc2c1`: 1.6%.

In the case of `COc1cccc(CNC(=O)CCCC(=O)Nc2cccc([N+](=O)[O-])c2)c1`, the inhibition is -3.17%. For the compound `CS(=O)(=O)N(CC(=O)N1CCc2ccccc2C1)c1ccc(Br)cc1`, the inhibition was -3.9%.
